According to the supplement of paper PMC6555819:

Key:
Experiment in all cases: PBM binding z-score (relative to random genomic background probes); higher = stronger binding; sequences stand for … in GC…GCGATTGACAGCGTAGAATGAAGG
[1] = system: FXR:RXRa (NR concentration 270 nM, RXRa partner concentration 90 nM)
Summary of the method: (§1)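 Ligand-free nuclear receptor dimers were bound for 1 h to custom Agilent 4×180K protein-binding microarrays. Detection used antibodies against each partner (one per run). Binding z-scores rest on regression-normalized fluorescence, with random background probes as the reference.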

[2] = system: LXRa:RXRa (NR concentration 270 nM, RXRa partner concentration 90 nM)
Summary of the method: as §1

[3] = system: LXRa homodimer (NR concentration 270 nM)
Summary of the method: as §1

[4] = system: LXRb:RXRa (NR concentration 270 nM, RXRa partner concentration 90 nM)
Summary of the method: as §1

[5] = system: LXRb homodimer (NR concentration 270 nM)
Summary of the method: as §1

[6] = system: PPARa:RXRa (NR concentration 270 nM, RXRa partner concentration 90 nM)
Summary of the method: as §1

[7] = system: PPARg:RXRa (NR concentration 180 nM, RXRa partner concentration 90 nM)
Summary of the method: as §1

[8] = system: PPARg:RXRa 270nM:90nM, anti-RXR (NR concentration 270 nM, RXRa partner concentration 90 nM)
Summary of the method: as §1

[9] = system: PPARg:RXRa 30nM:10nM, anti-RXR (NR concentration 30 nM, RXRa partner concentration 10 nM)
Summary of the method: as §1

[10] = system: PPARg:RXRa 90nM:30nM, anti-RXR (NR concentration 90 nM, RXRa partner concentration 30 nM)
Summary of the method: as §1

[11] = system: PPARg:RXRa DBDmut IVT, anti-RXR (DBD mutation: RXRa K156A/R161A, NR concentration 270 nM, RXRa partner concentration 90 nM)
Summary of the method: as §1

[12] = system: PPARg:RXRa IVT, anti-PPARg (NR concentration 270 nM, RXRa partner concentration 90 nM)
Summary of the method: as §1

[13] = system: PPARg DBDmut:RXRa IVT, anti-PPARg (DBD mutation: PPARg1 K132A/R137A, NR concentration 270 nM, RXRa partner concentration 90 nM)
Summary of the method: as §1

[14] = system: PPARg DBDmut IVT, anti-PPARg (DBD mutation: PPARg1 K132A/R137A, NR concentration 270 nM)
Summary of the method: as §1

[15] = system: PPARg homodimer (NR concentration 180 nM)
Summary of the method: as §1

[16] = system: PXR:RXRa (NR concentration 270 nM, RXRa partner concentration 90 nM)
Summary of the method: as §1

[17] = system: PXR homodimer (NR concentration 270 nM)
Summary of the method: as §1

[18] = system: RARa:RXR (NR concentration 270 nM, RXRa partner concentration 90 nM)
Summary of the method: as §1

[19] = system: RARa homodimer (NR concentration 270 nM)
Summary of the method: as §1

[20] = system: RARb:RXRa (NR concentration 270 nM, RXRa partner concentration 90 nM)
Summary of the method: as §1

Row | Sequence | PBM binding z-score [1] | PBM binding z-score [2] | PBM binding z-score [3] | PBM binding z-score [4] | PBM binding z-score [5] | PBM binding z-score [6] | PBM binding z-score [7] | PBM binding z-score [8] | PBM binding z-score [9] | PBM binding z-score [10] | PBM binding z-score [11] | PBM binding z-score [12] | PBM binding z-score [13] | PBM binding z-score [14] | PBM binding z-score [15] | PBM binding z-score [16] | PBM binding z-score [17] | PBM binding z-score [18] | PBM binding z-score [19] | PBM binding z-score [20]
1 | TTACCAAGGTGAGCTGAGGTCGATGATCCAACTC | 2.13 | 0.545 | -0.604 | 0.0564 | -1.26 | 1.2 | 0.288 | 0.701 | -0.265 | 0.0498 | 0.764 | 2.27 | -0.223 | -0.4 | -0.24 | 3.58 | -0.352 | 1.23 | -0.656 | 1.72
2 | AGCCAAAGTTCATCTAGGTAACGTAAGATATGCT | 6.68 | 6.25 | 5.31 | 3.78 | 1.41 | 4.86 | 5.36 | 5.53 | 2.27 | 4.72 | 0.587 | 3.45 | 1.13 | 0.579 | 3.87 | 5.16 | 6.7 | 3.87 | 2.24 | 4.94
3 | CGTCCAAGGTCAGAGAGGTCAGTGATTGCCGAGT | 5.58 | 5.02 | 2.88 | 4.28 | 0.656 | 4.54 | 3 | 3.95 | 0.692 | 2.55 | 3.12 | 3.08 | -0.867 | -0.653 | 4.12 | 5.79 | 10.6 | 4.66 | 1.54 | 5.09
4 | TTAGACAGGTGAAGGTAACTCAGGTACGCAGTCG | 0.437 | 1.75 | -0.26 | 0.818 | -0.0711 | 1.07 | 0.825 | 1.33 | 1.9 | 1.54 | 1.15 | 1.49 | 1.36 | 0.841 | 0.811 | 0.344 | -0.00345 | 0.387 | 0.607 | 0.951
5 | GCTTGGAGGACAAGGTCAGAGCTTTGTCCGTAGA | 1.44 | 1.7 | -0.316 | 1.03 | -0.782 | 2.48 | 0.977 | 1.88 | 0.0499 | 1.35 | 1.24 | 1.71 | -1.32 | -1.05 | 0.764 | 1.76 | -0.385 | 2.05 | -0.509 | 3.48
6 | CCTTACGGGTCAATGACAGGTTATAGCATTTGGA | 6.33 | 4.45 | 1.11 | 3.68 | 0.333 | 5.07 | 3.44 | 3.62 | 1.13 | 2.5 | 2.52 | 2.91 | 0.126 | 0.222 | 4.22 | 3.44 | 0.512 | 4.2 | 0.757 | 3.97
7 | ATATGCAGGTTACATCCGGGTCATTCAGGCTATG | 2.7 | 4.82 | 0.974 | 2.99 | 0.382 | 3.53 | 2.58 | 2.61 | 0.935 | 1.49 | 3.86 | 4.01 | 0.813 | 1.04 | 1.59 | 3.71 | 1.94 | 3.45 | 0.262 | 2.34
8 | TCGAGTAGGTTAGTCGGGGCAATCAGCCAACATA | 0.297 | -0.165 | -0.263 | 0.224 | -1.01 | 0.796 | 0.0628 | 0.946 | 1.01 | 0.797 | 2.37 | 2.34 | -0.202 | -1.1 | -0.0632 | 0.138 | -0.459 | 0.453 | -0.959 | 0.473
9 | GCTGCTAGGTCAGGTTGCTCAGCTAACGGGTACG | 1.19 | 0.603 | -0.362 | 0.238 | -0.468 | 1.3 | 0.32 | 1.06 | -0.602 | 0.106 | 2.92 | 2.01 | -0.97 | -0.836 | 0.251 | -0.00315 | -0.858 | 0.655 | -0.624 | 3.17
10 | CGAACTAGGTCAGAACAGGACTGTGAAGGATGAT | 0.728 | 0.692 | -0.197 | 0.252 | -0.415 | 2.98 | 5.13 | 4.21 | 1.77 | 3.09 | 7.08 | 7.13 | 0.747 | 0.194 | 0.61 | 0.118 | -0.184 | 0.787 | 0.123 | 2.71
11 | GCTGCTAGCTCAGGTTGGTCAGCTAACGGGTACG | -0.68 | -0.822 | -0.914 | -0.935 | -1.25 | -1.08 | -0.612 | -0.997 | -1.04 | -0.839 | -0.142 | -0.678 | -1.21 | -1.62 | -1.31 | -0.81 | -0.881 | -0.76 | -2.27 | -0.463
12 | GCTGCTAGGTCAACTGATGGTCAGATAAAGCTCG | 4.47 | 3.11 | 0.48 | 2.43 | 0.348 | 3.87 | 3.29 | 3.18 | 0.958 | 2.4 | 4.95 | 4.14 | -0.121 | 0.186 | 2.79 | 1.8 | -0.238 | 3.42 | -0.022 | 4.22
13 | TCGAGTAGGTTAGGGGCATCCAGAATGGCGTCGA | 0.419 | 0.286 | -0.391 | 0.913 | -0.812 | 1.38 | 0.651 | 2.05 | 1.32 | 1.8 | 1.78 | 1.45 | -0.511 | -0.719 | 0.537 | 0.349 | -0.0589 | 0.496 | -0.597 | 1.18
14 | TCTATTAGTTGATTGGGGCAACCGAAACAGCGGA | 1.22 | 0.791 | 0.363 | 1.23 | 1.1 | 1.17 | 0.235 | 1.91 | 3.65 | 2.85 | 2.23 | 1.52 | 0.999 | 1.72 | 0.142 | 0.811 | 0.783 | 1.14 | 1.31 | 1.03
